# In the supplement of paper PMC6555819:
# Legend:
# Assay in all cases: PBM binding z-score (relative to random genomic background probes); higher = stronger binding; sequences stand for … in GC…GCGATTGACAGCGTAGAATGAAGG
# [1] = tested on: FXR:RXRa (NR concentration 270 nM, RXRa partner concentration 90 nM)
# Outline: (§1)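 Custom Agilent 4×180K protein-binding microarrays carried double-stranded probes. Their 34-nt variable regions held direct-repeat seeds, single-nucleotide variants, half-site ablations and random human genomic background sequences. Arrays were incubated 1 h with ligand-free nuclear receptor dimers in PBS pH 7.4, 2% milk, 0.02% Triton X-100, 1 mM DTT, 0.2 mg/mL BSA and 0.4 mg/ml salmon testes DNA. Antibodies against each partner (one per run) detected binding, and scanned fluorescence was regression-normalized. Binding z-scores use random background probes as reference.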
# [2] = tested on: LXRa:RXRa (NR concentration 270 nM, RXRa partner concentration 90 nM)
# Outline: as §1
# [3] = tested on: LXRa homodimer (NR concentration 270 nM)
# Outline: as §1
# [4] = tested on: LXRb:RXRa (NR concentration 270 nM, RXRa partner concentration 90 nM)
# Outline: as §1
# [5] = tested on: LXRb homodimer (NR concentration 270 nM)
# Outline: as §1
# [6] = tested on: PPARa:RXRa (NR concentration 270 nM, RXRa partner concentration 90 nM)
# Outline: as §1
# [7] = tested on: PPARg:RXRa (NR concentration 180 nM, RXRa partner concentration 90 nM)
# Outline: as §1
# [8] = tested on: PPARg:RXRa 270nM:90nM, anti-RXR (NR concentration 270 nM, RXRa partner concentration 90 nM)
# Outline: as §1
# [9] = tested on: PPARg:RXRa 30nM:10nM, anti-RXR (NR concentration 30 nM, RXRa partner concentration 10 nM)
# Outline: as §1
# [10] = tested on: PPARg:RXRa 90nM:30nM, anti-RXR (NR concentration 90 nM, RXRa partner concentration 30 nM)
# Outline: as §1
Sequence,PBM binding z-score [1],PBM binding z-score [2],PBM binding z-score [3],PBM binding z-score [4],PBM binding z-score [5],PBM binding z-score [6],PBM binding z-score [7],PBM binding z-score [8],PBM binding z-score [9],PBM binding z-score [10]
AGTCAAAGTTCAGGACGAGGTAACGTAGAGCACG,4.1,3.8,1.01,2.04,0.385,3.59,4.68,4.62,2.13,3.9
ACTAGTTGGTCAGCTGAGGTGACACACAATTCGG,1.58,0.508,-0.0551,0.499,-0.125,1.27,1.16,0.582,-0.235,0.398
CCTAGTTGGTCAGCAGGTCACACACCGGATATGA,1.89,1.8,1.16,2,0.372,2.85,2.27,2.51,0.854,1.83
CTCGAAAGGTCGTGCTCAGGAGAGTATACCAAAC,4.89,3.56,0.247,3.12,0.29,4.7,2.62,3.59,1.02,2.48
CCAGACAGGTGAAAGGTATCTCAGTCTGGTACGC,-0.129,0.0546,-0.271,0.122,-0.633,2.07,3.41,4.19,1.94,4.13
CGTCCAAGGTCAATGCTAGGTCAGTGCAAGCATT,6.7,5.58,2.83,4.07,0.975,4.94,3.6,4.26,0.996,3.23
CCGTACGGGTCACTCCAGGTTATAGCATCGGAGT,5.48,7.91,1.62,5.38,-0.751,4.45,2.97,3.49,1.05,1.9
GCTAGTTGGTCAGTAAAAGGTCATACACCGGTCG,3.17,4.37,5.64,3.93,0.896,4.45,2.95,4.03,2.15,3.55
CAGTCTAGGTCAGGGCCAGTATAGGAGGAACGTT,1.52,1.1,-0.0547,0.856,-0.215,2.68,2.64,2.85,1,1.96
CCTTACGGGTCAATGTTATAGCACGGGTGGTACG,4.09,2.96,0.175,2.61,0.428,3.96,3,3.22,1.1,2.16
CAAACTAGGTCACGAAAGGTCGAAGTCGAATGAC,5.94,6.62,2.69,5.17,0.867,6.03,9.65,7.81,5.91,8.11
ACTATTAGTTGACTTAGGGCAACTGATACGACGC,0.17,0.0575,0.162,0.0522,0.38,0.0544,0.858,0.0451,0.501,0.431
ATATGTAGGTTACATCCGGGTGATTCAGGCTATG,0.452,4.47,0.517,1.64,0.268,3.54,5.24,4.39,1.74,3.56
CTACCGAGGTGAACAAGGTCGTTGATTACTATTC,1.49,1.66,0.107,2.37,-0.186,3.16,1.79,1.8,0.0798,0.754
ACTCTTAGTTGAGACGAGGGCAACCGATAGGTTG,0.56,-0.132,-0.317,0.037,-0.519,0.348,0.499,-0.0707,-0.348,-0.0252
ACAGACAGGTGAGTGAAAGTAACTCAGCTGGACG,0.0251,0.239,-0.514,-0.461,-0.641,-0.0542,0.742,-0.29,-0.67,-0.542
GGTTGTAGATCAAGGTTAAGAAAGACTAAGCTAA,0.73,1.3,0.323,1.19,0.361,1.5,0.938,1.63,0.752,1.31
TCATATACGTAATACAGGTGAAAGTCGGCATCTA,1.21,1.13,0.327,1.26,0.782,1.75,1.26,2.79,3.96,3.36
ATCTCTAGGTAACCAGGTTCAGTGAATGCCGAAC,0.339,0.277,0.415,0.528,0.703,1.37,0.883,0.861,0.15,0.492
AGTCAAAGTTCATCTAGGTAACGTAAGATATGCT,6.73,6,5.07,3.62,1.73,4.84,6.6,6.14,3.3,5.53
TAGTCTAGGTCATTCAGGGGCCAGTATAGAAAGC,4.17,4.28,2.05,3.15,3.06,4.05,4.7,4.38,2.33,3.77
ATAAGTAGGTTACATCCGGGTCATTCAGGCTATG,2.43,4.37,1.57,2.84,1.24,4.53,6.68,5.15,3.19,4.37
ATCTCTAGGTAACAAATTCAGTGAAAGAGAGGAC,0.723,0.714,0.441,0.288,1.15,0.552,0.558,0.598,0.83,0.732
ACTCGCAGGCCAAGGGTCACTCAAGATTAGTCCG,2.83,3.23,0.261,2.88,-0.377,4.4,5.6,6.01,4.12,5.92
GCGACTGGGGCATCAGCAGGTTACCACAACTTAA,-0.0917,-0.185,-0.291,0.725,-0.793,0.935,0.922,1.13,-0.162,-0.0671

Sequence,PBM binding z-score [1],PBM binding z-score [2],PBM binding z-score [3],PBM binding z-score [4],PBM binding z-score [5],PBM binding z-score [6],PBM binding z-score [7],PBM binding z-score [8],PBM binding z-score [9],PBM binding z-score [10]
ATTAGCAGGCCAAGTTTGGGTCACTCAAACAAAG,0.082,0.215,-0.128,0.803,-0.539,1.62,0.124,0.309,-0.279,0.138
CCTATTAGTTGACCATAAGGGTAACCGAAGCTCG,0.709,0.386,0.682,0.604,0.958,0.678,0.317,0.671,0.348,0.358
TCTCGGAGGACACGAAAGGTCATAGCTCGACATC,4.39,5.36,5.67,4.45,0.51,4.49,2.19,3.86,3.01,3.37
GGAACGAGGACATTCGAGTTGATAGCATGGCGAT,0.116,-0.183,-0.644,-0.72,-0.703,-0.304,0.664,-0.0182,-0.118,-0.155
GGAACGAGGGCATTCGAGTGGATAGCATGGCGAT,0.825,0.32,-0.525,-0.0544,-0.833,1.13,0.858,0.594,-0.34,-0.0101
CAAACTAGGTCAAGAGGTCACAGTCCGCTTCCCG,6.79,5.84,4.4,4.97,1.01,6.61,10.2,8.35,7.25,8.69
TCTCGGAGGACACGAAAGGTCAGAGCACGACATC,2.91,3.73,3.12,3.29,0.0344,3.63,1.64,2.76,2.25,2.42
CCTCGGAGGACAACAGGAGGTCCGAGCTGCCAGA,-0.13,-0.509,-0.575,-1.1,-0.867,-0.795,-0.182,-0.921,-0.862,-0.99
CCTCGGAGGACAGAAGGTCAGACCTGTCCGCTTT,1.44,1.56,0.0539,1.3,-0.489,1.9,0.19,0.86,-0.764,0.0778
ACCGACAGGTGAGTGAAGGTAACTCAGCTGGACG,0.184,-0.107,-0.658,-0.575,-0.831,0.00904,0.444,0.0898,-0.38,-0.0157
CGAACTAGTTCATCCAGGACAGTGAATACATTGA,0.527,0.53,0.205,0.693,-0.0526,0.838,0.619,0.145,0.0881,0.329
AATACAGGGTCATCGTAGCCCAGAGTACGCACAG,6.98,5.87,2.36,4.47,1,5.89,6.62,6.26,3.25,4.75
GTACCAAGGTGAATTGGTCGTTGATGAGTAGGCG,0.321,0.0311,-0.495,-0.18,-0.792,0.557,0.383,0.173,-0.286,-0.112
CGTACAAGGTCAATGCTAGGTCAGTGAAAGCATT,7.34,6,2.7,4.55,1.54,5.5,5.12,5.6,2.08,4.22
TCATATAGGTATTACAGGTGAAAGTCGGCATCTA,1.47,2.05,1.08,1.34,0.496,1.67,1.1,2.38,4.15,3.27
CGTCAAAGTTCGACTAAGGTAACGTAAAGCACGC,1.87,1.33,0.0441,1.16,0.121,1.88,1.33,2.15,0.439,1.37
TCTAGCAGGCCAGAGGGTCAGTCAAGAGGTACGG,0.425,0.152,-0.884,0.413,-1.51,1.35,0.768,1.81,1.49,1.68
TGAATGAGGTTATAGATCAGGGAACGTGGCGTCG,1.56,1.48,-0.163,0.762,0.262,2.84,2.57,3.62,2.18,3.73
GGAACGAGGGCAAAGTTGATAGCCTCTGTCGACG,1.19,0.817,-0.461,0.459,-0.828,3.93,6.54,7.37,5.66,7.65
CTACCAAAGTGAACAAGGTCGTTGATTACTATTC,0.664,0.808,0.427,1.39,0.463,1.34,0.212,0.215,0.23,-0.0383
CCGACTGGGGAAGAAAGGTTACCATACCATCCGG,0.169,0.579,-0.0766,0.683,-0.64,2.22,1.84,3.17,1.15,2.6
ATCTCTAGGTAAAGATAGTTCAGTGGATGCAAAT,0.0236,4.13,0.642,0.57,0.439,0.29,0.474,0.242,0.139,0.257
CGAACGAGGGCATGAGTTGATACCAAATGCCGAT,0.819,0.53,-0.18,0.374,-0.612,1.57,1.61,1.67,0.555,0.997
TCTAGTAGATCAAAGGTTAAGAAAGCCGAAGCCT,1.56,2.07,0.141,1.98,-0.538,4.8,8.6,8.24,8.54,8.99
